High-throughput results from PubChem BioAssay.
TGFb SMAD3 inh = TGF-b pathway inhibition | 410,000 compounds, 1.2% hits | Potency, µM (series often up to 46.1 µM), actives largely listed as inhibitors | HepG2 CAGA-GFP TGF-b/SMAD3 reporter, GFP fluorescence, 18 h; TGF-beta stimulated, 500 pg/mL final; further: nearly all actives have a fitted effect of over 65% in size
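GFP signal (ex488/em500-530) from TGF-beta-stimulated HEPG2 CAGA-GFP cells, 500 pg/mL final, 18 h at 37 degrees C in DMEM plus 1% FBS, normalized to unstimulated and DMSO-stimulated controls.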
S2 tox = cell viability loss in ATXN counter-screen; S2 cells (HEK-293 line with an ATXN2-luciferase reporter) viability, CellTiter-Fluor protease fluorescence, 24 h; Potency, µM (top dose mostly 56.7 µM), most hits filed as cytotoxic; 400,000 compounds, 0.49% hits; further: nearly all actives have a fitted effect of over 40% in size
ATXN2 expr inh = ATXN2 expression inhibition. 360,000 compounds, 0.72% hits. AID 1745845. Potency, µM (top dose mostly 57 µM), hits mostly inhibitors. HEK-293 ATXN2-luciferase reporter, luminescence, 24 h; further: nearly all actives have a fitted effect of over 55% in size
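ATXN2-luciferase reporter cells (luciferase flanked by upstream and downstream ATXN2 gene portions) were treated 24 h at 37 °C with compounds at up to 57 uM. SteadyGlo luminescence gave expression; GF-AFC fluorescence gave viability.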
HepG2 tox = counter-screen for TGF-b inhibitors: cytotoxicity in HepG2 cells; HepG2 CAGA-GFP viability, ATP luminescence, 18 h; Potency, µM (top dose mostly 46.1 µM), most hits filed as cytotoxic; 410,000 compounds, 0.76% hits; AID 588856
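CellTiter-Glo luminescence gave cytotoxicity after 18 hours at 37 degrees C. The cells were HepG2 CAGA-GFP in 1% FBS DMEM, stimulated with 500 pg/mL TGF-beta after compound addition. %Activity was normalised to no-cell wells (complete cell-killing) and DMSO (no toxicity), and curves were fitted and classified.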
HT1080-NT tox = kills 2HG-producing HT-1080-NT fibrosarcoma cells; HT-1080-NT fibrosarcoma viability, CellTiter-Glo ATP luminescence, 48 h; Potency, µM (doses to about 46.1 µM), actives largely listed as cytotoxic; 360,000 compounds, 1.6% hits;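 further: NT is the 2HG producing partner of a matched IDH1 knockdown line; nearly all actives have a fitted effect of over 55% in size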
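Fibrosarcoma NT cells, 750 per well in 5% FBS RPMI, were exposed to compound for 48 hours. Viability: CellTiter-Glo luminescence.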
HT1080 IDH1KD tx = kills HT-1080 cells with IDH1 knockdown; HT-1080 IDH1 knockdown viability, ATP luminescence, 48 h; Potency, µM (doses to about 46.1 µM), actives largely listed as cytotoxic; 360,000 compounds, 2% hits; AID 686971
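CellTiter-Glo luminescence after 48 h compound exposure at 37 degrees C of IDH1-knockdown HT-1080 cells in 5% FBS RPMI. %Activity scaled between DMSO wells and cell-free media wells, with curves fitted and assigned curve classes.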
Large screens that a line does not name were inactive. The list is not random: actives were taken first. Their share in the collection is about 3.8%. The call rests on the fitted dose curve; in most records, active means well fitted curve in the direction sought with a large enough effect; inconclusive means small, poorly fitted or top-dose-only effect, or another doubt; inactive means no such curve, though single readings can be large; an effect the other way counts as inactive or inconclusive.

CSC1=NC(C)(C)C=C(/C=C/c2ccc(Cl)cc2)N1	TGFb SMAD3 inh inconclusive, S2 tox inconclusive, ATXN2 expr inh inconclusive, HT1080-NT tox 23µM, HT1080 IDH1KD tx inconclusive
Cc1c(OC(C)C(=O)NCC(O)c2ccccc2)ccc2c3c(c(=O)oc12)CCCC3 (configuration not stated)	HepG2 tox 0.11µM
COc1ccc2c(c1)CC(C(=O)Nc1cc(Cl)ccc1C)CO2 (configuration not stated)	none (no result: S2 tox, ATXN2 expr inh, HT1080-NT tox, HT1080 IDH1KD tx)
CCOc1ccc2c(c1)C(C)=CC(C)(C)N2S(=O)(=O)c1ccc(F)cc1	TGFb SMAD3 inh inconclusive, HT1080-NT tox inconclusive, HT1080 IDH1KD tx inconclusive
CCN(CC)CCNCc1cc(Cl)ccc1OCc1ccccc1F	HT1080-NT tox 23µM, HT1080 IDH1KD tx inconclusive
CC1=CC(=O)C=C(C)C1=NOS(=O)(=O)c1ccccc1	TGFb SMAD3 inh inconclusive, S2 tox inconclusive, ATXN2 expr inh inconclusive, HT1080-NT tox inconclusive, HT1080 IDH1KD tx 20.6µM
CCCC1C(=O)Nc2ccccc2N1C(=O)c1ccc(C(C)(C)C)cc1 (configuration not stated)	TGFb SMAD3 inh inconclusive, HT1080-NT tox 9.2µM, HT1080 IDH1KD tx inconclusive
O=C(Nc1ccn(CCCN(CCCn2ccc(NC(=O)OCc3ccccc3)nc2=O)CCc2cc3ccccc3[nH]2)c(=O)n1)OCc1ccccc1	HT1080-NT tox inconclusive, HT1080 IDH1KD tx 18µM
COc1ccc(-c2cn3nc(N4CCCC(C(=O)Nc5cc(Cl)ccc5OC)C4)sc3n2)cc1 (configuration not stated)	none (no result: S2 tox, ATXN2 expr inh, HT1080-NT tox, HT1080 IDH1KD tx)
O=C(O)c1cc(/C=C/c2ccc(N3CCOCC3)cc2)nc2ccccc12	ATXN2 expr inh inconclusive, HT1080-NT tox 23µM, HT1080 IDH1KD tx inconclusive (no result: S2 tox)
CC1(C)CC1C(=O)Nc1ccc([N+](=O)[O-])cc1Br (configuration not stated)	none
O=C(O)CN=C(NS(=O)(=O)c1ccc(Cl)cc1)c1ccccc1	none
Cc1ccc2c(c1)/C(=N/OS(=O)(=O)c1ccccc1)CCS2	TGFb SMAD3 inh inconclusive
CC1=CC(C)(C)N(S(=O)(=O)c2ccc(F)cc2)c2ccc(C)cc21	HT1080-NT tox 7.1µM, HT1080 IDH1KD tx inconclusive
CC(=O)Nc1ccc(C=NNc2ccc([N+](=O)[O-])cc2S(=O)(=O)Nc2ccccc2C(=O)O)cc1	none
O=C(Nc1ccccc1)c1cc(N2CCOCC2)nc2ccccc12	none
Cc1[nH]c(C=C2C(=O)Nc3ccccc32)c(C)c1CCC(=O)O	ATXN2 expr inh 1.09µM (no result: TGFb SMAD3 inh, S2 tox, HepG2 tox, HT1080-NT tox, HT1080 IDH1KD tx)
CCCCOC(=O)c1c(C)oc2ccc(NS(=O)(=O)c3ccc(F)cc3C)cc12	TGFb SMAD3 inh 14.1µM, S2 tox inconclusive, ATXN2 expr inh inconclusive (no result: HT1080-NT tox, HT1080 IDH1KD tx)
Cc1nc(-c2ccc(Cl)cc2)sc1CCNC(=O)C(=O)Nc1ccc2c(c1)OCO2	S2 tox inconclusive (no result: HT1080-NT tox, HT1080 IDH1KD tx)
O=C(Cc1ccc(OCCC2CCCCC2)cc1)NO	none (no result: S2 tox, ATXN2 expr inh, HT1080-NT tox, HT1080 IDH1KD tx)
Cc1ccc(C(=O)CCC(=O)Nc2ccc(Cl)c(S(=O)(=O)Nc3cccc(Cl)c3)c2)cc1	none
O=C(Nc1ccc2nc3n(c(=O)c2c1)CCCCC3)c1ccccc1[N+](=O)[O-]	none
CCOc1cc(C2C(C(=O)OC)=C(C)NC3=C2C(=O)c2ccccc23)cc(Br)c1OCC (configuration not stated)	S2 tox inconclusive (no result: HT1080-NT tox, HT1080 IDH1KD tx)
COc1ccc2c(c1)C(C)=CC(C)(C)N2S(=O)(=O)c1ccc(Br)cc1	TGFb SMAD3 inh inconclusive, HT1080-NT tox 3.3µM, HT1080 IDH1KD tx 2.3µM
CN(C)c1ccc2cc(C(=O)N[C@@H](CCCN=C(N)CCl)C(=O)NCc3ccccc3)ccc2c1	ATXN2 expr inh 30.6µM (no result: TGFb SMAD3 inh, S2 tox, HepG2 tox, HT1080-NT tox, HT1080 IDH1KD tx)
OC1(c2cccnc2)CCN(Cc2ccc3c(c2)CN(Cc2ccc4nsnc4c2)CCO3)CC1	none (no result: TGFb SMAD3 inh, ATXN2 expr inh, HepG2 tox, HT1080-NT tox, HT1080 IDH1KD tx)
O=S(=O)(Nc1ccc(-c2csc(-c3ccccc3)n2)cc1)c1ccc(F)cc1	TGFb SMAD3 inh inconclusive, S2 tox inconclusive, ATXN2 expr inh inconclusive
O=C(Nc1ccc(Cl)c(Cl)c1)c1cccc(S(=O)(=O)NCc2cccnc2)c1	TGFb SMAD3 inh inconclusive, S2 tox inconclusive, ATXN2 expr inh inconclusive, HT1080-NT tox 7.31µM, HT1080 IDH1KD tx 23.1µM
